Among the data in ChEMBL document CHEMBL3988442, “University of Dundee, Small-Polar-MMV Screening Library” (2021) are Percent Effect values, retold here.

For part of these data: Results with a measured potency or affinity are listed apart.

Design in all cases: scale not given: direction of the effect not stated beside the values
Assay [1] has as its target Protein translocase subunit SecA (Escherichia coli (strain K12)) (UniProt P10408). In words: Assay to Identify E. coli SecA ATPase Inhibitors. The assay is classed as functional. The following applies: 30 µM.
Assay [2] has as its target T1, Ubiquitin-activating enzyme e1, putative (Leishmania donovani (strain BPK282A1)) (UniProt E9BSI1).
T1 sequence (whole entry): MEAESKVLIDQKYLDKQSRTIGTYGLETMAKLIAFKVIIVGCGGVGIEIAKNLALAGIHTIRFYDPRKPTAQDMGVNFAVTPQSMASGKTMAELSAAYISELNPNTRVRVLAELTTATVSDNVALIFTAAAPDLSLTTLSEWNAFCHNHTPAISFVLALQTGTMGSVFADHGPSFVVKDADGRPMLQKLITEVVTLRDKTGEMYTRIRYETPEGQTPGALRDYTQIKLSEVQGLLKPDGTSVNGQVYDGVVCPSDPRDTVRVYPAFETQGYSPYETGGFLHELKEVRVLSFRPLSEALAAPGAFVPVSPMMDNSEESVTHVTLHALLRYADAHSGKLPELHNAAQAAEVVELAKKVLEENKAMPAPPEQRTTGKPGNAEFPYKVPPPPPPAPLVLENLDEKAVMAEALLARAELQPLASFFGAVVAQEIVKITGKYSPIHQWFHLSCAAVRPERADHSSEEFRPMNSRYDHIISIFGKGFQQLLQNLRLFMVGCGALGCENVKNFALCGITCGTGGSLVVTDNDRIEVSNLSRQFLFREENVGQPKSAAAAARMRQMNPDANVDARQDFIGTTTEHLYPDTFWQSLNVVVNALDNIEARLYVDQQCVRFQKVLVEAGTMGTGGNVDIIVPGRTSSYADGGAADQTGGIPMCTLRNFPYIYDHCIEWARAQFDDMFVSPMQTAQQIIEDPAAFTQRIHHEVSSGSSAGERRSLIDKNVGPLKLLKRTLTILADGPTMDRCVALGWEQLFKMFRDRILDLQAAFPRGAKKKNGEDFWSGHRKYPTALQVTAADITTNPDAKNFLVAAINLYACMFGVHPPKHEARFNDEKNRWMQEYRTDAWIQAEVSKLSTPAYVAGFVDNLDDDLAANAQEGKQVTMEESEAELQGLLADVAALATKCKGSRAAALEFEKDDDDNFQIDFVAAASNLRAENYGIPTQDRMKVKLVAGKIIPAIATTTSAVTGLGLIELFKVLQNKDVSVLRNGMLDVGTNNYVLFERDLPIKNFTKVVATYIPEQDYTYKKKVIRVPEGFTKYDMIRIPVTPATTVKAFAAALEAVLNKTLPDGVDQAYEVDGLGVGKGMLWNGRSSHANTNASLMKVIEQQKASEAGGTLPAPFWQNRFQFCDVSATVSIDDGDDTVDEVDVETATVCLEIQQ
In words: Leishmania donovani Ubiquitin Activating Enzyme (LdE1). The assay is classed as functional. To be noted: 30 µM.

Assay [3] concerns the target AMP-activated protein kinase, AMPK (Homo sapiens) (UniProt P54646+O43741+P54619+Q9UGJ0+Q9Y478+Q13131+Q9UGI9). As to the kind of experiment: AMP-dependent Kinase enzyme assay. An in vitro enzyme assay that detects ADP turnover that is directly proportional to AMPK activity. This uses naive AMPK that is activated during the assay with MK-8722. The format is functional. To be noted: 30 µM.

In assay [4] the target is Sialic acid-binding Ig-like lectin 9 (Homo sapiens) (UniProt Q9Y336). As to the kind of experiment: Hs-Siglec9 ALPHAscreen SOP 20170721. The following applies: 10 µM.
For another assay, the system named is Trypanosoma cruzi. In words: Trypanosoma cruzi phosphomannomutase and mannose-1-phosphate guanylyltransferase assay. The assay is classed as functional. The following applies: 10 µM.
Assay [5] concerns the target T2, Arginase-2, mitochondrial (Homo sapiens) (UniProt P78540).
T2 sequence (whole entry): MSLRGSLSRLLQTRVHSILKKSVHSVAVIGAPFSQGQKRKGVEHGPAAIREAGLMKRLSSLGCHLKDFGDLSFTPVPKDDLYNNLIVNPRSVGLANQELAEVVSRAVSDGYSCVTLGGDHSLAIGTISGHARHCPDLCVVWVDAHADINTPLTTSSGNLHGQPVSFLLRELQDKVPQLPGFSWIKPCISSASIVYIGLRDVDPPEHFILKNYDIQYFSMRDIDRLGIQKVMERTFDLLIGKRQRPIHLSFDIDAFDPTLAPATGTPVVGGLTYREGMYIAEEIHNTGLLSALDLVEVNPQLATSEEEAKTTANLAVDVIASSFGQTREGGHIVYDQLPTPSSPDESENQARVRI
In words: in vitro enzyme assay to detect the production of urea directly proportional to the activity of Arginase II. Further: in the data most compounds retested in dose-response had high values. To be noted: 33.3 µM. The format is functional.

The target of assay [6] is T3, Proteasome subunit beta (Trypanosoma cruzi) (UniProt O96673).
T3 sequence (whole entry): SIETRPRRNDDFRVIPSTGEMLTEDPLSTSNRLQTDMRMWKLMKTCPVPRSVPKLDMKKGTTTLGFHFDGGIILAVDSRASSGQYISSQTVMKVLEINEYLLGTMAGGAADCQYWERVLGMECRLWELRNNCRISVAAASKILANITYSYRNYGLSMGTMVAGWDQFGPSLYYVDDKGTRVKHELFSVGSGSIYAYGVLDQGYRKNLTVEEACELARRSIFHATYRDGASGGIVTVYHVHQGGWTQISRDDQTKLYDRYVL
As to the kind of experiment: Trypanosoma cruzi proteasome chymotrypsin-like activity (TcProtChymo) assay. Further: in the data most compounds retested in dose-response had high values. The following applies: 9.37 µM. The assay is classed as functional.

For the next assay, the species on record is Homo sapiens. As to the kind of experiment: To identify inhibition of the IFN signalling (Jak-Stat) pathway via expression of an eGFP reporter gene under the control of an IFN-stimulated response element (ISRE) containing MxA promoter. The assay is classed as functional. The following applies: 30 µM.
In assay [7] the target is T4, Tyrosyl-tRNA synthetase, putative (Trypanosoma cruzi (strain CL Brener)) (UniProt Q4DSP6).
T4 sequence (whole entry): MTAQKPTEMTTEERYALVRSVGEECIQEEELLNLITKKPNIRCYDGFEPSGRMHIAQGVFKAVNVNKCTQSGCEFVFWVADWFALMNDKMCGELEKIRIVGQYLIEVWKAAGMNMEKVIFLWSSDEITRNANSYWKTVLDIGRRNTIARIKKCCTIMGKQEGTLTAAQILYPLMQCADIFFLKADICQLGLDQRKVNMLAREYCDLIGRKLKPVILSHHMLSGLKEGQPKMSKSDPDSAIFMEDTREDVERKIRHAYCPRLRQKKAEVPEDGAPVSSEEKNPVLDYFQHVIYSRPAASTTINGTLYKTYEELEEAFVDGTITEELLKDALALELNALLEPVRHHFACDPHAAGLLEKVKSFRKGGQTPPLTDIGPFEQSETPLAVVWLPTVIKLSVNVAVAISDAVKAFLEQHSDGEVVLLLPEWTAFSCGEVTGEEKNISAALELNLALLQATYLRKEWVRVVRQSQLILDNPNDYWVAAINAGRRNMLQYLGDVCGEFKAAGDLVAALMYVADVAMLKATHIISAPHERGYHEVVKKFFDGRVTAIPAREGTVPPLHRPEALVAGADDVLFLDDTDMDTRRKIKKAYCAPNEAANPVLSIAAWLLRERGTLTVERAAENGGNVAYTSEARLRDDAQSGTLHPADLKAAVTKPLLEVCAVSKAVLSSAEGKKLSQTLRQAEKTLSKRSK
In words: Trypanosoma cruzi tyrosyl tRNA synthetase (TcYRS) _High Tyrosine SOP. Further: in the data most compounds retested in dose-response had high values. The format is functional. The following applies: 30 µM.

The target of assay [8] is T4, Tyrosyl-tRNA synthetase, putative (Trypanosoma cruzi (strain CL Brener)). As to the kind of experiment: Trypanosoma cruzi tyrosyl tRNA synthetase (TcYRS) SOP. The format is functional. The following applies: 30 µM.
The target of assay [9] is Chromo domain-containing protein 1 (Saccharomyces cerevisiae (strain ATCC 204508 / S288c) (Baker's yeast)) (UniProt P32657). In words: ScCHD-1 Enzyme Inhibition Assay. Further: in the data most compounds retested in dose-response had high values. To be noted: 30 µM. The assay is classed as functional.
Chromo domain-containing protein 1 (Saccharomyces cerevisiae (strain ATCC 204508 / S288c) (Baker's yeast)), sequence (P32657 whole entry, the tested form may be a part): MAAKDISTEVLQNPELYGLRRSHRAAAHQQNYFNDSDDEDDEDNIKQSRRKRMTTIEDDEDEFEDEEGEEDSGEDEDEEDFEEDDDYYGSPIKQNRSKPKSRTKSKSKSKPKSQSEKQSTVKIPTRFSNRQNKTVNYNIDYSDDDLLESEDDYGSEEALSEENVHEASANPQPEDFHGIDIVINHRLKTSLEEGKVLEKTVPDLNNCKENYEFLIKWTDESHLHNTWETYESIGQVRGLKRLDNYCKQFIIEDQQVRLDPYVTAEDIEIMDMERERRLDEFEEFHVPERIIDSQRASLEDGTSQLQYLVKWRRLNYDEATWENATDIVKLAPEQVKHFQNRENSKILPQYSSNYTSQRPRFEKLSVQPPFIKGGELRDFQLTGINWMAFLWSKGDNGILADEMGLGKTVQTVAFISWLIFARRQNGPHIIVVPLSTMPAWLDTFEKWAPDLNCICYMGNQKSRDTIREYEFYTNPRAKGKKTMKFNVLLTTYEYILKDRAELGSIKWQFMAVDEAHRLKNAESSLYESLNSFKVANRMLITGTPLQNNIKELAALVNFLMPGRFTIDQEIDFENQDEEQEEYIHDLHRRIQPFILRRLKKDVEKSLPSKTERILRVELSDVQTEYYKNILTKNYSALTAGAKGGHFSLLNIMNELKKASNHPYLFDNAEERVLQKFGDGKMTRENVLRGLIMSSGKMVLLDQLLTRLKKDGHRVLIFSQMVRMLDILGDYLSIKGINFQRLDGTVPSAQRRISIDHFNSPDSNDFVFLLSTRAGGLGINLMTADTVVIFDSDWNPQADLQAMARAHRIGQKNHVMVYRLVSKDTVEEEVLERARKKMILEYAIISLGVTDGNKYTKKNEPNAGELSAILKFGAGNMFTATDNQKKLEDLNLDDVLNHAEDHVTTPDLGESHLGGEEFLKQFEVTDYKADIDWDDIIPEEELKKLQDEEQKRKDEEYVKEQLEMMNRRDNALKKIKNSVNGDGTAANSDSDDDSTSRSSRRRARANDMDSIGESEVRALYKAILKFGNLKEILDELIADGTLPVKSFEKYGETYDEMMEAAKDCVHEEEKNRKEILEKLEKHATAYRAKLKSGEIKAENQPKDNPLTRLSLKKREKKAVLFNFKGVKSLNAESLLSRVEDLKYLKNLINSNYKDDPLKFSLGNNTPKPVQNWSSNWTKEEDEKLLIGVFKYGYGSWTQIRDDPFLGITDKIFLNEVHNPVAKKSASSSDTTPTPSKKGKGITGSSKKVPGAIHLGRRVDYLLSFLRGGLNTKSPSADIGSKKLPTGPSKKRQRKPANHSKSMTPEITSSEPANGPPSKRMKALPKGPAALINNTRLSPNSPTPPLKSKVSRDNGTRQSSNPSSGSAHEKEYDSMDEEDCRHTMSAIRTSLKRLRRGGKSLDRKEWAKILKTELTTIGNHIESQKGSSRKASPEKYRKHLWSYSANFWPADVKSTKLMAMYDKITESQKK

Protein translocase subunit SecA (Escherichia coli (strain K12)), sequence (P10408 whole entry): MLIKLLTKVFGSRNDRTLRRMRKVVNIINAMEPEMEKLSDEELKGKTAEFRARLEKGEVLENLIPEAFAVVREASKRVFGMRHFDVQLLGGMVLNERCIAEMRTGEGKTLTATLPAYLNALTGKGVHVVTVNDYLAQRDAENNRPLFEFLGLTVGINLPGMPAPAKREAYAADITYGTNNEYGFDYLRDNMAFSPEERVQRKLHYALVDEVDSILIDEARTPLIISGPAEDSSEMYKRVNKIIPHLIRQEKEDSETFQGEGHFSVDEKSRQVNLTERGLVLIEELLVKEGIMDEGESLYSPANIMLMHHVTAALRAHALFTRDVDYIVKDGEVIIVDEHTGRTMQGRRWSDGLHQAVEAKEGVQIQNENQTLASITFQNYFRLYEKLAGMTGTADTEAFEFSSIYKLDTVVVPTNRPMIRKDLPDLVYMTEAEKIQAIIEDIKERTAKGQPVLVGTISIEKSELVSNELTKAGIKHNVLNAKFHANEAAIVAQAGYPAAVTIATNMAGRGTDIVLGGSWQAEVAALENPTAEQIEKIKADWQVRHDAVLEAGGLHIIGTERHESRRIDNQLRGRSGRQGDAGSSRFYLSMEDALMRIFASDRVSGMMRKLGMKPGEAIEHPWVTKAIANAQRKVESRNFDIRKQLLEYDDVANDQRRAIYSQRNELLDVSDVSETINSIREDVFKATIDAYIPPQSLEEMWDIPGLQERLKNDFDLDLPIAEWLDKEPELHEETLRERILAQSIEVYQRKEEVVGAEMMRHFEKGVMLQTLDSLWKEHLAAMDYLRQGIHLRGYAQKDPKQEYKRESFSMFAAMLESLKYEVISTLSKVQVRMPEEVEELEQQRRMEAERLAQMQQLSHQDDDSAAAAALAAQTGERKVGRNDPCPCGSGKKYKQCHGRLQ
Sialic acid-binding Ig-like lectin 9 (Homo sapiens), sequence (Q9Y336 whole entry): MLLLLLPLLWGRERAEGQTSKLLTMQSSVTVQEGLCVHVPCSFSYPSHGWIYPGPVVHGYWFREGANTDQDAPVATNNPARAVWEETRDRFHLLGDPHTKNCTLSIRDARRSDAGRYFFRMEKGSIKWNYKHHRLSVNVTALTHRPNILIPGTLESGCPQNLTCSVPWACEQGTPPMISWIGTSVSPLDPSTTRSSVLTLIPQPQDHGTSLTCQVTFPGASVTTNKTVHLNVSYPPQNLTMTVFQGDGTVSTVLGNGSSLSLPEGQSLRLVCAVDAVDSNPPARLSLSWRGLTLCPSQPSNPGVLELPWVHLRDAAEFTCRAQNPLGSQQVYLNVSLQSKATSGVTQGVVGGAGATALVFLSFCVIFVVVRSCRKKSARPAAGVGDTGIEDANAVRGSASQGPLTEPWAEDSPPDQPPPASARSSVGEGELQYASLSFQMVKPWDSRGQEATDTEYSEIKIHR

As to `CCN(CC)CCNC(=O)c1cc(C(C)C)nc(N2CCCC2)n1`, the Percent Effect is -0.4% in assay [1]; 20% in assay [2]; 1.03% in assay [3]; -8.5% in assay [4]; 2.55% in the assay on Trypanosoma cruzi; -24.1% in [5]. Also, the Percent Effect was 12.8% in assay [6]; 20.4% in the assay listed under Homo sapiens; 0% in assay [7]; 12.8% in assay [8]; 80.8% in assay [9].

Turning to `CN1CC(=O)N(c2cccc(F)c2)CC12CCN(Cc1cccnc1)C2` (stereo unspecified), the Percent Effect in assay [1] was 1.08%; in [2], 7.79%; in assay [3] it was 4.97%; in assay [4], 4.25%; with Trypanosoma cruzi, -2.46%; in [5], 12.3%. Moreover, the Percent Effect in [6] is 12.9%; in the assay filed under Homo sapiens, 7.53%; in assay [7] it was 3.17%; in assay [8] it was 11.5%; in [9], -1.97%.

Take `CC(C)(C)N1CCCN(C(=O)c2csc(S(N)(=O)=O)c2)CC1`: the Percent Effect was -8.14% in assay [1]; 0% in assay [2]; 1.87% in assay [3]; -9.76% in assay [4]; -5.57% with Trypanosoma cruzi; -2.73% in assay [5]. In addition, the Percent Effect in assay [6] was -0.258%; in the assay filed under Homo sapiens it was -7.17%; in assay [7], -3.23%; in assay [8], -6.17%; in assay [9], -1.28%.

For `Cc1ccc(CN2CCCC23CCN(S(=O)(=O)c2ccccc2)C3)o1` (stereo unspecified), the Percent Effect is -3.52% in assay [1]; 8.11% in assay [2]; 0.79% in assay [3]; -6.47% in [4]; 2.25% in the assay on Trypanosoma cruzi; 1.59% in assay [5]. In addition, the Percent Effect amounted to 18.6% in [6]; 6.15% in the assay listed under Homo sapiens; 9.73% in [7]; 17.9% in assay [8]; 2.48% in assay [9].

Regarding `COc1ccc(Oc2cncc(C3CCCN3C(C)=O)n2)cc1` (stereo unspecified), the Percent Effect in [1] is -0.946%; in [2], 12.2%; in [3], 4.91%; in assay [4], -7.65%; in the assay on Trypanosoma cruzi it was -3.56%; in assay [5], 0.696%. The Percent Effect in assay [6] was 9.36%; in the assay listed under Homo sapiens it was 15.2%; in assay [7], 0%; in [8], 3.9%; in [9], -11.7%.

As to `CCOCCCC(=O)NCCC(=O)N1CCN(c2ccccn2)CC1`, the Percent Effect was -3.47% in assay [1]; 7.89% in assay [2]; 4.17% in assay [3]; 5.65% in [4]; -3.99% with Trypanosoma cruzi; -4.73% in [5]. Moreover, the Percent Effect in assay [6] was 13.3%; in the assay filed under Homo sapiens it was 2.43%; in [7], 5.32%; in assay [8], 13%; in [9], -4.16%.
